# Measured values reported in paper PMC5540273 (PLoS ONE, 2017).
# Where “and” joins values, the source holds several entries; their conditions need not be identical. Equal values may be shown once. Read-outs that look alike come from different tables or passages of the source.
# Columns and labels:
# [1] = system: PAK4; conditions: concentration: 1 μM, replicates: in singlicate, n = 1
# [2] = system: PAK6; conditions: concentration: 1 μM, replicates: in singlicate, n = 1
# [3] = system: PAK7; conditions: concentration: 1 μM, replicates: in singlicate, n = 1
# [4] = system: T1, PCTK1; conditions: concentration: 1 μM, replicates: in singlicate, n = 1
# T1 construct: gene CDK16
# [5] = system: T2, PCTK2; conditions: concentration: 1 μM, replicates: in singlicate, n = 1
# T2 construct: gene CDK17
# [6] = system: T3, PCTK3; conditions: concentration: 1 μM, replicates: in singlicate; n = 1
# T3 construct: gene CDK18
# [7] = system: PDGFRA; conditions: concentration: 1 μM, replicates: in singlicate, n = 1
# [8] = system: PDGFRB; conditions: concentration: 1 μM, replicates: in singlicate, n = 1
# [9] = system: PDPK1; conditions: concentration: 1 μM, replicates: in singlicate, n = 1
# [10] = system: PFTAIRE2; conditions: concentration: 1 μM, replicates: in singlicate; n = 1
# [11] = system: T4, PFTK1; conditions: concentration: 1 μM, replicates: in singlicate, n = 1
# T4 construct: gene CDK14
# [12] = system: PHKG1; conditions: concentration: 1 μM, replicates: in singlicate, n = 1
# [13] = system: PHKG2; conditions: concentration: 1 μM, replicates: in singlicate, n = 1
# [14] = system: PIK3C2B; conditions: concentration: 1 μM, replicates: in singlicate; n = 1
# [15] = system: PIK3C2G; conditions: concentration: 1 μM, replicates: in singlicate, n = 1
# [16] = system: PIK3CA; conditions: concentration: 1 μM, replicates: in singlicate, n = 1
# [17] = system: PIK3CB; conditions: concentration: 1 μM, replicates: in singlicate, n = 1
# [18] = system: PIK3CD; conditions: concentration: 1 μM, replicates: in singlicate; n = 1
# [19] = system: PIK3CG; conditions: concentration: 1 μM, replicates: in singlicate, n = 1
# [20] = system: T5, PIK4CB; conditions: concentration: 1 μM, replicates: in singlicate, n = 1
# T5 construct: gene PI4KB
# 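Note: KINOMEscan kinase panel screen.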
smiles,measurement,setting,value
Cc1cccc(-c2nc(-c3ccc(S(C)(=O)=O)cc3)sc2-c2ccncc2)c1,%Inh,[1],10%
same,%Inh,[2],18%
same,%Inh,[3],0%
same,%Inh,[4],0%
same,%Inh,[5],0%
same,%Inh,[6],0%
same,%Inh,[7],10%
same,%Inh,[8],0%
same,%Inh,[9],26%
same,%Inh,[10],10%
same,%Inh,[11],0%
same,%Inh,[12],0%
same,%Inh,[13],0%
same,%Inh,[14],0%
same,%Inh,[15],49%
same,%Inh,[16],20%
same,%Inh,[17],1%
same,%Inh,[18],25%
same,%Inh,[19],10%
same,%Inh,[20],0%
Cl.Nc1ncnc2occ(-c3ccc(NC(=O)Nc4cc(C(F)(F)F)ccc4F)cc3)c12 [SB-707548],%Inh,[1],9%
same,%Inh,[2],6%
same,%Inh,[3],26%
same,%Inh,[4],11%
same,%Inh,[5],80%
same,%Inh,[6],67%
same,%Inh,[7],99.8%
same,%Inh,[8],100%
same,%Inh,[9],33%
same,%Inh,[10],68%
same,%Inh,[11],79%
same,%Inh,[12],0%
same,%Inh,[13],8%
same,%Inh,[14],0%
same,%Inh,[15],23%
same,%Inh,[16],0%
same,%Inh,[17],8%
same,%Inh,[18],27%
same,%Inh,[19],6%
same,%Inh,[20],0%
CN1c2ccc(NCc3ccc(F)cc3)cc2-c2c(cnn2C)S1(=O)=O,%Inh,[1],0%
same,%Inh,[2],0%
same,%Inh,[3],0%
same,%Inh,[4],0%
same,%Inh,[5],0%
same,%Inh,[6],0%
same,%Inh,[7],0%
same,%Inh,[8],0%
same,%Inh,[9],0%
same,%Inh,[10],0%
same,%Inh,[11],0%
same,%Inh,[12],0%
same,%Inh,[13],0%
same,%Inh,[14],0%
same,%Inh,[15],0%
same,%Inh,[16],0%
same,%Inh,[17],0%
same,%Inh,[18],0%
same,%Inh,[19],0%
same,%Inh,[20],0%
NS(=O)(=O)c1cccc(-c2ccc3nccc(-c4cccc(S(N)(=O)=O)c4)c3c2)c1 [GW867253],%Inh,[1],0%
same,%Inh,[2],0%
same,%Inh,[3],6%
same,%Inh,[4],0%
same,%Inh,[5],0%
same,%Inh,[6],0%
same,%Inh,[7],0%
same,%Inh,[8],1%
same,%Inh,[9],0%
same,%Inh,[10],19%
same,%Inh,[11],0%
same,%Inh,[12],0%
same,%Inh,[13],5%
same,%Inh,[14],58%
same,%Inh,[15],52%
same,%Inh,[16],38%
same,%Inh,[17],24%
same,%Inh,[18],39%
same,%Inh,[19],88%
same,%Inh,[20],99.1%
Fc1ccc(-c2ncn(CCCN3CCOCC3)c2-c2cccnc2)cc1 [SB-211743],%Inh,[1],7%
same,%Inh,[2],0%
same,%Inh,[3],0%
same,%Inh,[4],0%
same,%Inh,[5],0%
same,%Inh,[6],0%
same,%Inh,[7],0%
same,%Inh,[8],0%
same,%Inh,[9],1%
same,%Inh,[10],0%
same,%Inh,[11],0%
same,%Inh,[12],3%
same,%Inh,[13],0%
same,%Inh,[14],0%
same,%Inh,[15],0%
same,%Inh,[16],10%
same,%Inh,[17],0%
same,%Inh,[18],0%
same,%Inh,[19],0%
same,%Inh,[20],17%
c1ccc(-c2n[nH]cc2-c2ccnc3ccccc23)nc1 [GW271431],%Inh,[1],0%
same,%Inh,[2],11%
same,%Inh,[3],8%
same,%Inh,[4],0%
same,%Inh,[5],0%
same,%Inh,[6],20%
same,%Inh,[7],0%
same,%Inh,[8],20%
same,%Inh,[9],0%
same,%Inh,[10],36%
same,%Inh,[11],25%
same,%Inh,[12],0%
same,%Inh,[13],0%
same,%Inh,[14],0%
same,%Inh,[15],0%
same,%Inh,[16],0%
same,%Inh,[17],0%
same,%Inh,[18],5%
same,%Inh,[19],0%
same,%Inh,[20],0%
NCCNS(=O)(=O)c1ccc(-c2ccnc3[nH]ccc23)cc1 [GSK977617],%Inh,[1]; 1 µM,82% and 75%
same,%Inh,[2]; 1 µM,73% and 61%
same,%Inh,[3]; 1 µM,90.8% and 77%
same,%Inh,[4]; 1 µM,1% and 2%
same,%Inh,[5]; 1 µM,7% and 0%
same,%Inh,[6],0%
same,%Inh,[7]; 1 µM,11% and 10%
same,%Inh,[8]; 1 µM,80% and 65%
same,%Inh,[9]; 1 µM,11% and 0%
same,%Inh,[10],25%
same,%Inh,[11]; 1 µM,16% and 27%
same,%Inh,[12]; 1 µM,45% and 25%
same,%Inh,[13]; 1 µM,75% and 60%
same,%Inh,[14],0%
same,%Inh,[15]; 1 µM,32% and 12%
same,%Inh,[16]; 1 µM,0% and 3%
same,%Inh,[17]; 1 µM,43% and 15%
same,%Inh,[18],0%
same,%Inh,[19]; 1 µM,80% and 68%
same,%Inh,[20]; 1 µM,64% and 26%
CNc1ncnc2[nH]ncc12 [SKF-18355],%Inh,[1],0%
same,%Inh,[2],0%
same,%Inh,[3],0%
same,%Inh,[4],0%
same,%Inh,[5],0%
same,%Inh,[6],0%
same,%Inh,[7],0%
same,%Inh,[8],0%
same,%Inh,[9],0%
same,%Inh,[10],12%
same,%Inh,[11],0%
same,%Inh,[12],0%
same,%Inh,[13],0%
same,%Inh,[14],3%
same,%Inh,[15],0%
same,%Inh,[16],1%
same,%Inh,[17],0%
same,%Inh,[18],0%
same,%Inh,[19],5%
same,%Inh,[20],17%
COC(=O)Nc1nc2cc(Oc3ccc(NC(=O)Nc4cc(F)ccc4F)cc3)ccc2[nH]1.Cl [GW701424],%Inh,[1],0%
same,%Inh,[2],0%
same,%Inh,[3],12%
same,%Inh,[4],0%
same,%Inh,[5],0%
same,%Inh,[6],23%
same,%Inh,[7],98.9%
same,%Inh,[8],100%
same,%Inh,[9],0%
same,%Inh,[10],0%
same,%Inh,[11],19%
same,%Inh,[12],0%
same,%Inh,[13],0%
same,%Inh,[14],0%
same,%Inh,[15],0%
same,%Inh,[16],0%
same,%Inh,[17],0%
same,%Inh,[18],0%
same,%Inh,[19],0%
same,%Inh,[20],0%
Cc1ccc(NC(=O)c2ccnc(N3CCN(C)CC3)c2)cc1-c1ccc(C(=O)NCC2CC2)cc1 [GW775604],%Inh,[1],0%
same,%Inh,[2],0%
same,%Inh,[3],0%
same,%Inh,[4],0%
same,%Inh,[5],0%
same,%Inh,[6],0%
same,%Inh,[7],0%
same,%Inh,[8],93.4%
same,%Inh,[9],0%
same,%Inh,[10],1%
same,%Inh,[11],0%
same,%Inh,[12],0%
same,%Inh,[13],0%
same,%Inh,[14],0%
same,%Inh,[15],0%
same,%Inh,[16],0%
same,%Inh,[17],0%
same,%Inh,[18],0%
same,%Inh,[19],0%
same,%Inh,[20],0%
